Results on 8 molecules are retold here after paper PMC5540273 (PLoS ONE, 2017).

Among the test systems are CSNK1A1L; CSNK1A1; CSNK1D; CSNK1E; CSNK1G1; CSNK1G2; CSNK1G3; CSNK2A1; CSNK2A2; DAPK1; DAPK2; DAPK3; DDR1; DDR2.
Conditions in all cases: concentration: 1 μM, replicates: in singlicate; n = 1
The next experiment deals with T1, CTK.
T1 construct: gene MATK

The next experiment concerns T2, DCAMKL1.
T2 construct: gene DCLK1

For the next experiment, the system named is T3, DCAMKL2.
T3 construct: gene DCLK2

The subject of another experiment is T4, DCAMKL3.
T4 construct: gene DCLK3

The test system of a further experiment is T5, DLK.
T5 construct: gene MAP3K12

The subject of a further experiment is T6, DMPK2.
T6 construct: gene CDC42BPG

Each structure is given as a SMILES string.
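Note: KINOMEscan kinase panel screen.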

Regarding `CCCCCc1nc2c(N)ncnc2n1CCCCC` [SKF-97255], the “%Inh” value is on record as 0% in the experiment on CSNK1A1L; 14% in the experiment on CSNK1A1; 0% with CSNK1D; 3% in the experiment on CSNK1E; 0% with CSNK1G1; 0% in the experiment with CSNK1G2. The “%Inh” value in the experiment with CSNK1G3 is recorded as 6%; in the experiment on CSNK2A1, 0%; with CSNK2A2 it was 28%; in the experiment with CTK it was 0%; in the experiment with DAPK1 it was 0%; in the experiment with DAPK2, 0%. The “%Inh” value is listed as 0% with DAPK3; 23% in the experiment with DCAMKL1; 0% in the experiment on DCAMKL2; 5% with DCAMKL3; 0% in the experiment on DDR1; 21% in the experiment on DDR2. The “%Inh” value in the experiment with DLK and in the experiment on DMPK2 was 0% each time.
On to `Cl.Oc1cccc(Nc2ccnc3cc(-c4ccncc4)ccc23)c1` [GW494601], for which the “%Inh” value is on record as 42% in the experiment on CSNK1A1L; 55% in the experiment with CSNK1A1; 28% in the experiment with CSNK1D; 45% in the experiment on CSNK1E; 40% with CSNK1G1; 0% in the experiment on CSNK1G2. Further, the “%Inh” value in the experiment with CSNK1G3 is given as 22%; in the experiment with CSNK2A1, 0%; in the experiment with CSNK2A2 it was 0%; in the experiment on CTK, 0%; in the experiment with DAPK1, 5%; in the experiment on DAPK2, 3%. The “%Inh” value was found to be 15% in the experiment on DAPK3; 4% in the experiment on DCAMKL1; 0% in the experiment on DCAMKL2; 8% with DCAMKL3; 68% in the experiment on DDR1; 82% in the experiment on DDR2. The entries for the “%Inh” value in the experiment on DLK and in the experiment with DMPK2 were 54% and 0%, respectively.
In the case of `Fc1ccc(-c2ncn(CCCN3CCOCC3)c2-c2ccccn2)cc1` [SB-211742], the “%Inh” value was found to be 0% with CSNK1A1L; 36% in the experiment with CSNK1A1; 10% in the experiment on CSNK1D; 9% in the experiment with CSNK1E; 5% in the experiment on CSNK1G1; 0% in the experiment on CSNK1G2. Also, the “%Inh” value amounted to 0% with CSNK1G3; 0% in the experiment with CSNK2A1; 0% in the experiment on CSNK2A2; 0% in the experiment with CTK; 17% with DAPK1; 0% in the experiment with DAPK2. Further, the “%Inh” value with DAPK3 turned out to be 10%; in the experiment on DCAMKL1, 12%; with DCAMKL2 it was 0%; in the experiment with DCAMKL3 it was 12%; in the experiment on DDR1, 0%; with DDR2, 27%. Moreover, the entries for the “%Inh” value with DLK and in the experiment with DMPK2 were 20% and 0%, respectively.
Take `Cc1ccc(NC(=O)c2ccnc(N3CCN(C)CC3)c2)cc1-c1ccc(C(=O)NCC2CC2)cc1` [GW775604]: the “%Inh” value amounted to 0% in the experiment with CSNK1A1L; 0% with CSNK1A1; 0% with CSNK1D; 24% with CSNK1E; 0% in the experiment with CSNK1G1; 0% with CSNK1G2. Further, the “%Inh” value in the experiment on CSNK1G3 is listed as 0%; with CSNK2A1 it was 0%; in the experiment with CSNK2A2, 7%; in the experiment on CTK, 0%; with DAPK1 it was 5%; with DAPK2, 0%. In addition, the “%Inh” value in the experiment on DAPK3 worked out at 0%; in the experiment with DCAMKL1 it was 0%; in the experiment on DCAMKL2, 15%; with DCAMKL3, 0%; in the experiment with DDR1, 77%; in the experiment on DDR2, 59%. Further, the “%Inh” value with DLK and with DMPK2 was 0% each time.
Take `NS(=O)(=O)c1cccc(-c2ccc3ncc(N4CCOCC4)nc3c2)c1` [GSK1535721]: the “%Inh” value in the experiment with CSNK1A1L is reported as 0%; with CSNK1A1, 0%; in the experiment on CSNK1D it was 16%; in the experiment with CSNK1E, 0%; with CSNK1G1, 12%; in the experiment with CSNK1G2, 0%. The “%Inh” value with CSNK1G3 came to 19%; with CSNK2A1 it was 4%; in the experiment with CSNK2A2 it was 18%; in the experiment on CTK it was 0%; in the experiment on DAPK1, 18%; with DAPK2, 12%. Further, the “%Inh” value in the experiment with DAPK3 is given as 18%; in the experiment on DCAMKL1, 10%; in the experiment on DCAMKL2, 0%; in the experiment on DCAMKL3, 0%; in the experiment with DDR1, 0%; in the experiment with DDR2, 23%. In addition, the “%Inh” value in the experiment on DLK turned out to be 26%; with DMPK2 it was 1%.
As for `Nc1nc(-c2ccc3c(N)n[nH]c3c2)cc(N2CCCC2)n1` [GSK2227430], the “%Inh” value in the experiment on CSNK1A1L turned out to be 0%; in the experiment with CSNK1A1, 0%; in the experiment on CSNK1D it was 0%; with CSNK1E, 25%; in the experiment on CSNK1G1 it was 0%; with CSNK1G2, 0%. The “%Inh” value in the experiment with CSNK1G3 was 19%; in the experiment with CSNK2A1, 0%; in the experiment on CSNK2A2 it was 4%; in the experiment with CTK it was 0%; with DAPK1 it was 0%; in the experiment with DAPK2 it was 0%. The “%Inh” value amounted to 1% in the experiment with DAPK3; 13% in the experiment with DCAMKL1; 0% with DCAMKL2; 0% with DCAMKL3; 7% in the experiment on DDR1; 3% in the experiment on DDR2. For the same molecule, the “%Inh” value with DLK and with DMPK2 was 0% in each case.
For `COc1ccc(Nc2nccc(N3CCC(NC(=O)Nc4cc(C)ccc4C)C3)n2)cc1` (stereo not shown) [GSK1379741], the “%Inh” value in the experiment with CSNK1A1L turned out to be 2%; in the experiment on CSNK1A1, 0%; with CSNK1D it was 0%; with CSNK1E, 12%; in the experiment with CSNK1G1, 0%; with CSNK1G2 it was 0%. Also, the “%Inh” value with CSNK1G3 is 14%; in the experiment with CSNK2A1, 0%; with CSNK2A2, 0%; with CTK, 0%; with DAPK1 it was 0%; with DAPK2, 0%. Further, the “%Inh” value with DAPK3 amounted to 10%; in the experiment on DCAMKL1 it was 0%; in the experiment with DCAMKL2, 0%; with DCAMKL3 it was 4%; with DDR1, 23%; with DDR2, 0%. In addition, the “%Inh” value with DLK and in the experiment on DMPK2 was 0% each time.
Regarding `COc1ccc(Nc2ncc(C#N)c(Nc3ccccc3C(N)=O)n2)cc1N1CCN(C)CC1.Cl` [GSK1558669], the “%Inh” value stood at 97.3% with CSNK1A1L; 82% in the experiment with CSNK1A1; 66% in the experiment with CSNK1D; 78% in the experiment on CSNK1E; 50% in the experiment with CSNK1G1; 0% in the experiment with CSNK1G2. Besides, the “%Inh” value in the experiment on CSNK1G3 turned out to be 27%; with CSNK2A1, 99.7%; in the experiment on CSNK2A2, 99.9%; with CTK, 56%; in the experiment on DAPK1, 97.8%; in the experiment on DAPK2 it was 98.5%. Besides, the “%Inh” value with DAPK3 was 99.2%; with DCAMKL1, 97.4%; in the experiment on DCAMKL2 it was 100%; with DCAMKL3, 99.6%; in the experiment on DDR1, 100%; in the experiment with DDR2, 94.2%. The “%Inh” value in the experiment on DLK is recorded as 97.8%; with DMPK2 it was 89%.
